{"source": "PubChem BioAssay", "note": "Values without a mark were called inactive. Activity calls are given as the source filed them."}
{"assay": "FRG1 expression reporter modulators in myotubes – cell-based, C2C12 myotubes, firefly/Renilla luciferase, luminescence, FRG1 inhibition for FSHD, primary screen (AID 1084)", "settings": "FRG1 promoter luciferase, higher = more signal, called active from +8 up or from −8 down"}
{"compound": "CC(C)=NO[C@H](C)c1cn([C@H](CO)Cc2ccccc2)nn1", "z-score": -0.266}
{"compound": "CCOC(=O)[C@H](CC(C)C)NC(=O)CCC1CC(OC(=O)NCc2cccc3ccccc23)CC2(CCCC(COC(=O)NCCOc3ccccc3)O2)O1", "note": "(stereo partly specified)", "z-score": 1.67}
{"compound": "O=C1C[C@@H](O)[C@@H](O)[C@@H]2[C@@H]3C(=O)N(C[C@@H]4CCCO4)C(=O)[C@@H]3CC[C@@H]12", "z-score": -1.13}
{"compound": "CCOC(=O)[C@H](CC(C)C)NC(=O)CCC1CC(OC(=O)NCc2cccc3ccccc23)CC2(CCCC(COC(=O)NCCc3ccc(Cl)cc3)O2)O1", "note": "(stereo partly specified)", "z-score": 1.83}
{"compound": "CO[C@H]1COC(=O)CC=C[C@@H](C)[C@H](NS(=O)(=O)c2ccc(C)cc2)COC(=O)CCC[C@@H]1C", "z-score": 0.408}
{"compound": "CO[C@H]1COC(=O)[C@H](C)NC(=O)CC=C[C@@H](C)[C@H](OC)COC(=O)[C@@H](OCc2ccccc2)C=C[C@@H]1C", "z-score": -0.0754}
{"compound": "CCCNC(=O)OC[C@H]1O[C@H](CCON=C(C)CCN2CCCc3nc(C)c(C)cc32)C=C[C@@H]1Oc1ccc(OC)cc1", "z-score": -0.46}
{"compound": "C#CCCCON=C1C[C@@H](O)[C@@H](O)[C@@H]2[C@@H]3C(=O)N(CC)C(=O)[C@@H]3CC[C@@H]12", "z-score": -0.0351}
{"compound": "COC(=O)[C@H](C)NC(=O)CCC1CC(OC(=O)NCc2ccc3c(c2)OCO3)CC2(CCCC(COC(=O)NCC3CCCCC3)O2)O1", "note": "(stereo partly specified)", "z-score": 0.0762}
{"compound": "CO[C@H]1COC(=O)CC=C[C@@H](C)[C@H](OC)COC(=O)[C@@H]2CCCN2C(=O)CC=C[C@@H]1C", "z-score": -0.273}
{"compound": "CON=C[C@@H](NS(=O)(=O)c1ccc(C)cc1)[C@H](C)C=CCC(=O)OC", "z-score": 0.494}
{"compound": "COc1cccc([C@H]2Oc3ccc(OC)cc3C(=NO[C@H](C)c3cn([C@H](CO)Cc4ccccc4)nn3)[C@@H]2O)c1", "z-score": 0.787}
{"compound": "COc1ccc(COC(=O)NN=C2C[C@@H](O)[C@@H](O)[C@@H]3[C@@H]4C(=O)N(c5cccc(Oc6ccccc6)c5)C(=O)[C@@H]4CC[C@@H]23)cc1", "z-score": 0.331}
{"compound": "CO[C@@H]1COC(=O)CC=C[C@H](C)[C@H](OC)COC(=O)[C@H](C)NC(=O)CC=C[C@H]1C", "z-score": -0.175}
{"compound": "O=C1C[C@@H](O)[C@@H](O)[C@@H]2[C@@H]3C(=O)N(C[C@@H]4CCCO4)C(=O)[C@@H]3CC[C@H]12", "z-score": -0.0616}
{"compound": "COC(=O)[C@@H]1CC[C@@H](C)[C@H](c2ccc(Br)cc2)N1", "z-score": -1.02}
{"compound": "COC(=O)[C@@H]1CC[C@H](C)[C@@H](c2ccc(C)cc2)N1C(=O)c1ccc(C=NO[C@H](C)c2cn([C@@H]3COC[C@H]3O)nn2)cc1", "z-score": 0.191}
{"compound": "Cn1c(=O)n2n(c1=O)[C@H]1[C@H](O)[C@@H]3O[C@@H]3C(=NOCc3ccccc3)[C@H]1CC2", "z-score": -0.928}
{"compound": "CCOC(=O)NN=C1C[C@@H](O)[C@@H](O)[C@@H]2[C@@H]3C(=O)N(c4cccc(Oc5ccccc5)c4)C(=O)[C@@H]3CC[C@@H]12", "z-score": -0.233}
{"compound": "COC(=O)[C@H](C)NC(=O)CCC1CC(OC(=O)NCc2cccc3ccccc23)CC2(CCCC(COC(=O)NCC(c3ccccc3)c3ccccc3)O2)O1", "note": "(stereo partly specified)", "z-score": 2.44}
{"compound": "Cc1ccc(S(=O)(=O)n2c3ccccc3c3nnc(C(=O)c4ccccc4)nc32)cc1", "z-score": "49.6 (active)"}
{"compound": "COC(=O)C=CCCc1coc(C=CCNC(=O)OC)n1", "z-score": 0.721}
{"compound": "CON=C1[C@H]2CCn3c(=O)n(-c4ccccc4)c(=O)n3[C@H]2[C@H](O)[C@@H]2O[C@H]12", "z-score": -1.17}
{"compound": "CC(C)=CCCC(C)=CCON=C1C[C@@H](O)[C@@H](O)[C@@H]2[C@@H]3C(=O)N(C4CCCCC4)C(=O)[C@@H]3CC[C@@H]12", "z-score": 0.735}
{"compound": "O=C1[C@H]2[C@H]3[C@H](O)[C@H](O)CC(=NOC[C@@H](O)COCc4ccco4)[C@H]3CC[C@H]2C(=O)N1C[C@@H]1CCCO1", "z-score": 0.839}
{"compound": "O=C(NN=C1C[C@@H](O)[C@@H](O)[C@@H]2[C@@H]3C(=O)N(C[C@@H]4CCCO4)C(=O)[C@@H]3CC[C@@H]12)OCc1ccccc1", "z-score": -0.891}
{"compound": "COc1ccc(C#C[C@@H]2C=C[C@H](OC(C)=O)[C@@H](COC(C)=O)O2)cc1", "z-score": 0.742}
{"compound": "CC(C)CON=C1C[C@@H](O)[C@@H](O)[C@@H]2[C@@H]3C(=O)N(c4cccc(Oc5ccccc5)c4)C(=O)[C@@H]3CC[C@@H]12", "z-score": -1.18}
{"compound": "CCOC(=O)[C@H](CC(C)C)NC(=O)CCC1CC(OC(=O)NCc2cccc3ccccc23)CC2(CCCC(COC(=O)NCc3cccc(C(F)(F)F)c3)O2)O1", "note": "(stereo partly specified)", "z-score": -1.03}
{"compound": "C#CCCCON=C1C[C@@H](O)[C@@H](O)[C@@H]2[C@@H]3C(=O)N(Cc4ccccc4)C(=O)[C@@H]3CC[C@@H]12", "z-score": -0.211}
{"compound": "COc1ccc(O[C@H]2C=C[C@@H](c3ccccc3)O[C@@H]2CON=CC[C@@H]2C=C[C@H](OC(C)=O)[C@@H](COC(C)=O)O2)cc1", "z-score": 1.01}
{"compound": "CC(C)(C)N1C(=O)[C@H]2[C@H]3[C@H](O)[C@H](O)CC(=O)[C@H]3CC[C@H]2C1=O", "z-score": -0.0954}
{"compound": "Cc1cc2c(nc1C)CCCCN2CC(C)ON=C[C@@H](C)[C@H](OCc1ccccc1)C(C)C", "note": "(stereo partly specified)", "z-score": -0.154}
{"compound": "C#CCCCON=C1C[C@@H](O)[C@@H](O)[C@@H]2[C@@H]3C(=O)N(CCC(=O)OCC)C(=O)[C@@H]3CC[C@H]12", "z-score": -1.41}
{"compound": "CCOC(=O)[C@H](CC(C)C)NC(=O)CCC1CC(OC(=O)NCc2cccc3ccccc23)CC2(CCCC(COC(=O)NCCOC)O2)O1", "note": "(stereo partly specified)", "z-score": -0.0725}
{"compound": "COc1ccc(COC(=O)NN=C2C[C@@H](O)[C@@H](O)[C@@H]3[C@@H]4C(=O)N(c5ccc(F)cc5F)C(=O)[C@@H]4CC[C@H]23)cc1", "z-score": 0.398}
